Assay outcomes deposited in PubChem by National Center for Advancing Translational Sciences (NCATS).
HT1080-NT tox: kills 2HG-producing HT-1080-NT fibrosarcoma cells | HT-1080-NT fibrosarcoma viability, CellTiter-Glo ATP luminescence, 48 h | Potency, µM (series often up to 46.1 µM), for inactives: at the highest dose activity, negative = less viability, usual class: cytotoxic | 1.6% of 360,000 active | AID 686970;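 note: NT is the 2HG producing partner of a matched IDH1 knockdown line; 0% = DMSO-treated cells and -100% = media-only wells without cells; nearly all actives have a fitted effect of over 55% in size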
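HT-1080-NT; 750 cells/well; 5% FBS RPMI; 48 h compound, 37 degrees C; CellTiter-Glo luminescence; curve fitting and curve-class assignment.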
ATXN viability: cell viability loss in ATXN counter-screen; S2 cells (HEK-293 line with an ATXN2-luciferase reporter) viability, CellTiter-Fluor protease fluorescence, 24 h; Potency, µM (top dose mostly 56.7 µM), usual class: cytotoxic; 0.49% of 400,000 active; AID 651635; note: nearly all actives have a fitted effect of over 40% in size
KB-V1 MDR tox: KB-V1 MDR subline cytotoxicity; AID 1347076; Potency, µM (highest dose often 46.1 µM), hits mostly cytotoxic; KB-V1 MDR cells viability, CellTiter-Glo, 72 h; 3.4% of 400,000 active; note: % is set by controls: 0 for no effect and ±100 for the full control effect; nearly all actives have a fitted effect of over 60% in size
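In this primary screen, KB-V1 cells overexpressing P-gp are incubated with library compounds (lowest to highest concentration) for 72 h at 37 degrees C before a luminescent ATP viability read.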
KB-3-1 cytotox: KB-3-1 parental cell cytotoxicity; KB-3-1 viability, CellTiter-Glo ATP luminescence, 72 h; Potency, µM (top dose mostly 46.1 µM), most hits filed as cytotoxic; 1.4% of 400,000 active; note: % is set by controls: 0 for no effect and ±100 for the full control effect; nearly all actives have a fitted effect of over 60% in size
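Cytotoxicity in the drug-sensitive parental line KB-3-1 was scored as loss of CellTiter-Glo luminescence following 72 h incubation with compound. Values come from curve fitting of normalized concentration-response data.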
ATXN2 expr inh: ATXN2 expression inhibition; HEK-293 ATXN2-luciferase reporter, luminescence, 24 h; Potency, µM (doses to about 57 µM), for inactives: top-dose activity change, negative = inhibition, actives largely listed as inhibitors; 0.72% of 360,000 active; note: % is set by controls: 0 for no effect and ±100 for the full control effect; nearly all actives have a fitted effect of over 55% in size
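qHTS (up to 57 uM final) was run with 24 h compound exposure of reporter cells at 37 °C. Each well was multiplexed: SteadyGlo luminescence measured ATXN2-luciferase expression after a fluorogenic Gly-Phe-AFC viability readout (25 uM final).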
HT1080 IDH1KD tx: toxicity to HT-1080 IDH1 knockdown cells (counter line); HT-1080 IDH1 knockdown viability, ATP luminescence, 48 h; Potency, µM (titrated, usually from 46.1 µM), inactives show top-dose activity, negative = toxicity, actives largely listed as cytotoxic; 2% of 360,000 active; AID 686971;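 note: 0% = DMSO wells and -100% = cell-free medium wells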
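Cytotoxicity counter-line: IDH1KD HT-1080, 48 h, CellTiter-Glo. Curves classed by r2, magnitude and activity.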
Active calls of the source: *; i = inactive; ? = inconclusive; / = no result given; ! = not confirmed by another sample; [ ] = remark or other dose. Sampled rows, rich in hits. Any-hit rate of the full collection: about 6.2%. Calls come from the whole dose curve; as a rule, active = well fitted curve in the direction sought with a large enough effect; inconclusive = small, poorly fitted or top-dose-only effect, or another doubt; inactive = no such curve, though single readings can be large; an effect the other way counts as inactive or inconclusive. Potency is the fitted concentration of half-maximal effect.

SMILES	HT1080-NT tox	ATXN viability	KB-V1 MDR tox	KB-3-1 cytotox	ATXN2 expr inh	HT1080 IDH1KD tx
CCCCC(CC)C(=O)Nc1ncc([N+](=O)[O-])s1 (centres undefined)	?	?	?	?	?	18µM*
CCN(Cc1ccccc1)C(=O)c1ccccc1C	6%	i	?	i	-3%	2%
COc1ccc(-c2csc3ncnc(N4CCN(CCO)CC4)c23)cc1	-2%	i	i	i	0%	-19%
CCOc1cc(CN2CCC(CO)(Cc3cccc(C(F)(F)F)c3)CC2)ccc1OC	21µM*	?	i	26µM*	-17%[2.22 µM]	21µM*
O=c1c(Cl)c(N2CCCCC2)cnn1-c1nc2ccccc2[nH]1	?	i	?	?	?	?
C[C@@H]1[C@H](C)CC[C@]2(C(=O)O)CC[C@]3(C)C(=CC[C@@H]4[C@@]5(C)CC[C@H](O)C(C)(C)[C@H]5CC[C@]43C)[C@@H]12	/	/	/	/	56µM*	/
CCN1CCN(Cc2ccc(NC(=O)c3cc(NC(=O)c4cncc(-c5ccc(C#N)cc5)c4)cc(OC)c3)cc2C(F)(F)F)CC1	?	16µM*	i	?	25µM*!	?
CCOC(=O)c1c(-c2ccccc2)nc2ccc(C)cn12	8%	?	21µM*	i	26%	5%
O=C1CCC(CCC(=O)N2CCCC(C(=O)c3ccc4c5c(cccc35)CC4)C2)=NN1 (centres undefined)	-5%	i	i	i	-25%	-8%
OC1(c2cccc(C(F)(F)F)c2)CCN(c2ncnc3c2[nH]c2ccc(F)cc23)CC1	23µM*	i	i	i	6%	18µM*
Cc1nc(-c2ccccc2)nc2[nH]ccc(=O)c12	25%	i	9.2µM*	?	60%	11%
Cc1ccc(Nc2nc(-c3ccc(S(=O)(=O)N4CCCC4)cc3)cs2)cc1C	?	i	2.6µM*	7.3µM*	-14%	?
CCCCCCn1ccc(=N)cc1	-13%	i	i	8.2µM*	?	-15%
S=c1nc[nH]c2c1ncn2-c1ccc(Cl)cc1	6%	i	10µM*	?	12%	19%
Fc1ccccc1/C=C1\CCCC2=C1Nc1nnnn1C2c1ccccc1F (centres undefined)	13µM*	i	i	i	-5%	10µM*
COc1cc(/C=C/C(=O)O)ccc1O	-1%	i	i	i	-1%	5%
C#CCN1CCc2onc(-c3ccccc3OC)c2C1=O	18%	i	i	i	2%	21%
Cc1ccc(C(NC(=O)C2CCN(Cc3ccc(Oc4ccccc4)cc3)CC2)c2ccccn2)cc1 (centres undefined)	15µM*	?	i	i	?	21µM*
OC[C@H]1O[C@@H](n2cnc3c2NC=NC[C@H]3O)C[C@@H]1O	/	i	/	/	/	/
CCCc1sc(N/N=C/c2ccccn2)nc1-c1ccc(Br)cc1	3.5µM*	/	?	?	2.8µM*	2.8µM*
CSc1ccc(-c2cnc(N3CCC(C(N)=O)CC3)s2)cc1	/	/	i	i	/	/
O=C(CNCc1ccccc1)Nc1ccc(Oc2ccccc2)cc1	7.3µM*	i	i	5.2µM*	-7%[11.3 µM]	6.5µM*
COc1cccc(NCc2nnc(SC(C(=O)N(C)C)c3ccccc3)n2C2CCCCC2)c1 (centres undefined)	/	/	i	i	/	/
CCC(CC)c1nnc(NC(=O)C2CC(=O)N(c3ccc4c(c3)OCCO4)C2)s1 (centres undefined)	-6%	i	21µM*	i	3%	11%
C=CCNc1ncnc2c1[nH]c1ccc(Cl)cc12	-1%	i	?	8.2µM*	-18%	-27%
SMILES	HT1080-NT tox	ATXN viability	KB-V1 MDR tox	KB-3-1 cytotox	ATXN2 expr inh	HT1080 IDH1KD tx
CCN(CC)C(=O)CSc1nnc(-c2ccccc2)c(-c2ccccc2)n1	11%	i	3.3µM*	i	1%	17%
COCCn1c(SCC(=O)Nc2cc(C(C)(C)C)nn2-c2ccccc2)nnc1-c1ccncc1	3%	i	16µM*	i	5%	-8%
O=[N+]([O-])c1ccc(N2CCN(c3ccc(O)cc3)CC2)cn1	?	i	?	i	-33%	?
CCOC(=O)c1c(C)n(C)c2ccc(O)c(CN(C)C)c12	-17%	i	i	?	?	-14%
COc1ccc(OC)c(NC(=O)NC2CCCCCCC2)c1	-14%	i	i	i	10%	-13%
C=CCn1c(=O)c(C(=O)Nc2ccc(C)cn2)c(O)c2ccccc21	5%	i	6.5µM*	?	/	11%
CCN(CC)S(=O)(=O)c1ccc2c(c1)nc(SCC(=O)NCC1CCCO1)n2CC (centres undefined)	-2%	?	i	i	1%	10%
O=C(Nc1ccc2c(c1)CCC2)c1cnn2c1NC(=C1CC1)C=C2C(F)F	/	/	i	i	/	/
COc1ccc(NC(=O)CC2SC(=Nc3ccccc3)NC2=O)cc1 (centres undefined)	-3%	i	i	i	129%	-2%
Cc1ccc(C(C)NC(=O)/C(C#N)=C\c2c(C)[nH]c3ccccc23)cc1 (centres undefined)	?	i	12µM*	i	7%	?
Cc1ccc(-n2c(SCc3ccc(C#N)cc3)nnc2-c2ccccn2)cc1	8%	i	i	i	3%	4%
COc1ccc(S(=O)(=O)Nc2ccccc2C(=O)Nc2nc(-c3ccc(F)cc3)cs2)cc1OC	?	i	15µM*	?	?	?
CCCCn1c(NS(=O)(=O)c2ccccc2)c(S(=O)(=O)c2ccc(C)cc2)c2nc3ccccc3nc21	-12%	i	?	12µM*	?	-12%
S=C(Nc1ccc(Cl)cc1)c1nc2ccccc2[nH]1	?	?	5.2µM*	?	26%	?
O=C(CN(Cc1ccc(Cl)c(Cl)c1)S(=O)(=O)c1ccccc1)N/N=C\c1ccc2c(c1)OCO2	?	i	21µM*	?	-16%	-6%[9.24 µM]
Cc1ccc2c(CC(=O)N(Cc3ccc(N(C)C)cc3)Cc3ccco3)coc2c1C	/	i	i	?	-30%	/
Cc1ccc(S(=O)(=O)n2nc(-c3ccc(Cl)cc3)nc2NCc2ccc(F)cc2)cc1	/	i	?	i	1%	/
O=C(CCC1N=C2c3ccccc3N=C(SCc3ccccc3Cl)N2C1=O)N1CCN(c2ccccc2)CC1 (centres undefined)	/	i	i	i	13%	/
COC(=O)C[C@@H]1C=C[C@@H](NC(=O)C2CCC2)[C@@H](CO)O1	16%	/	i	i	/	20%
CO/N=C(\C(=O)N[C@@H]1C(=O)N2C(C(=O)O)=C(CSc3nc(=O)c(O)nn3C)CS[C@H]12)c1csc(N)n1	/	i	/	/	13%	/
